Measured values published in PubChem BioAssay.
For some of these results: Results with a measured potency or affinity are listed apart. Active and inactive are the calls of the source.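 Rule for the calls, unless noted: active = membrane potential signal rise above negative control mean plus 3 SD in both duplicates, also active in the earlier TRPC4 screen; inactive = the rest.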

Tests used:
[1] = tested on: TRPC4 beta (transient receptor potential cation channel C4), mouse; assay: activators of mouse TRPC4 channel, confirmation, cell-based, Fluo4 calcium, HEK293 TRPC4beta/mu-opioid, duplicates, 10 µM (AID 2426;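 active = fluorescence ratio normalized to control raised more than 50% in primary screen plus both repeat runs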); details: Fluo4 calcium fluorescence, at 10 µM; hits give high values
[2] = tested on: transient receptor potential cation channel C4 beta (TRPC4), mouse; assay: activators of mouse TRPC4 channel, confirmation, cell-based, second round, Fluo4, HEK293 TRPC4beta/mu-opioid, 1 µM (AID 2461;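 active = primary screen active and over 50% activation in each of two duplicate runs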); details: Fluo4 calcium fluorescence, at 1 µM; hits give high values
[3] = tested on: TRPC4 (transient receptor potential cation channel C4 beta), mouse; assay: positive allosteric modulators of mouse TRPC4, confirmation, cell-based, second round, Fluo-4, HEK293 TRPC4beta/mu-opioid, 1 µM (AID 2554;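 active = primary screen hit whose fluorescence ratio, in both repeats, exceeds the weak agonist control mean by 3 SD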); details: DAMGO EC20, Fluo-4 calcium flux, at 1 µM; hits give high values
[4] = tested on: TRPC4 beta (transient receptor potential cation channel C4), mouse; assay: positive allosteric modulators of mouse TRPC4, confirmation, cell-based, Fluo-4, HEK293 TRPC4beta/mu-opioid (AID 2555;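 active = primary screen hit whose calcium fluorescence ratio, in both repeats, exceeds the weak agonist control mean by 3 SD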); details: DAMGO EC20, Fluo-4 calcium flux, at 10 µM; hits give high values
[5] = target: Short transient receptor potential channel 4 (Mus musculus) (UniProt Q9QUQ5); assay: inhibitors of mouse TRPC4 channel, confirmation, cell-based, Fluo4, HEK293 TRPC4beta/mu-opioid (AID 2636;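 active = calcium signal cut by more than 3 SD below the full-agonist control yet still positive, in both repeats and the earlier primary screen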); details: DAMGO, Fluo4 calcium flux, at 10 µM; hits give high values
Sequence of Short transient receptor potential channel 4 (Mus musculus) (Q9QUQ5 whole entry, looked up): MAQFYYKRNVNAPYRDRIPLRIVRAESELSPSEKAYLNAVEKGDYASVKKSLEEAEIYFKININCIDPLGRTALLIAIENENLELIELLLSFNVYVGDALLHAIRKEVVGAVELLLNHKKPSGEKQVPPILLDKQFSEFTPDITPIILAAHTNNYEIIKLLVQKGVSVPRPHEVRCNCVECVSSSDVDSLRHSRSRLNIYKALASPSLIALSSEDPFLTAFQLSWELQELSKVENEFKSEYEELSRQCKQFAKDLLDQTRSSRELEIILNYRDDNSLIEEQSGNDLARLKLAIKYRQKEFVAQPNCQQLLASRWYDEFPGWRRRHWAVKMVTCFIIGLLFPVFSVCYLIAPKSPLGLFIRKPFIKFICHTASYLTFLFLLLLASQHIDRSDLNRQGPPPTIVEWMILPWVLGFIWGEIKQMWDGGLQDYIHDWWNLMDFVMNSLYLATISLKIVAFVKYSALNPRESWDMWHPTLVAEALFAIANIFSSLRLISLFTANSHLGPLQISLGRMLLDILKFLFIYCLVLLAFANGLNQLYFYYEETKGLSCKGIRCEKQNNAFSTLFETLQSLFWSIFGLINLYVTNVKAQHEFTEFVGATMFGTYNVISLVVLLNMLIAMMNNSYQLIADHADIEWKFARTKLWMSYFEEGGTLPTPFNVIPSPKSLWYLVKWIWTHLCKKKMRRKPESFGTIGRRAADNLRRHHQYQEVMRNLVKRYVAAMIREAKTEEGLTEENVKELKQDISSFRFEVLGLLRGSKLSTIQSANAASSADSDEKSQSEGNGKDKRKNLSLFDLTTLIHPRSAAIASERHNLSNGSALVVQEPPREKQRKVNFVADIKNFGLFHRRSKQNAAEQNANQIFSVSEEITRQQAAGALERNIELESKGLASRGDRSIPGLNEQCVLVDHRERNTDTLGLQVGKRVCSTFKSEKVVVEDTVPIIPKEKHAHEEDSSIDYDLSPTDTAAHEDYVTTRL

[6] = target: Short transient receptor potential channel 4 (Mus musculus) (UniProt Q9QUQ5); assay: inhibitors of mouse TRPC4 channel, confirmation, cell-based, second round, Fluo4, HEK293 TRPC4beta/mu-opioid, 1 µM (AID 2637;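 active = calcium signal ratio cut to more than 3 SD under the fully stimulated control mean yet still positive, in both repeats and the primary screen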;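 for inhibition: percent of integrated ratio relative to wells lacking test compound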); details: Fluo4 calcium flux, DAMGO, at 1 µM; hits give high values
[7] = target: Short transient receptor potential channel 4 (Mus musculus) (UniProt Q9QUQ5); assay: mouse TRPC4 channel activators, dose response, cell-based, HEK293 TRPC4/mu-opioid, Fluo-4 calcium (AID 434937;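 active = primary screen activator hit with a dose response curve and TRPC4 channel activation at any tested dose; inactive = no activation, no dose response, or not a primary hit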)
[8] = target: Short transient receptor potential channel 4 (Mus musculus) (UniProt Q9QUQ5); assay: TRPC4 positive allosteric modulators, dose response, cell-based, HEK293 TRPC4/mu-opioid, Fluo-4 calcium, EC20 DAMGO (AID 434941;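 active = earlier screen potentiator hit that boosts the TRPC4 ion channel at some dose, with a dose response; inactive = no potentiation, no dose response, or not a prior hit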;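 note: calcium entry triggered by an EC20 dose of DAMGO at the co-expressed mu-opioid receptor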)
[9] = target: Short transient receptor potential channel 6 (Mus musculus) (UniProt Q61143); assay: inhibition of mouse TRPC6 channel, confirmation, selectivity assay for TRPC4 inhibitor project, cell-based, HEK293, membrane potential dye, duplicate (AID 434948;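 active = active in primary screen and both duplicates, each dropping signal beyond three positive-control SD with fluorescence still positive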); details: HEK293 TRPC6, membrane potential dye fluorescence, at 10 µM, stimulated with maximal-effect acetylcholine; hits give high values
Sequence of Short transient receptor potential channel 6 (Mus musculus) (Q61143 whole entry, looked up): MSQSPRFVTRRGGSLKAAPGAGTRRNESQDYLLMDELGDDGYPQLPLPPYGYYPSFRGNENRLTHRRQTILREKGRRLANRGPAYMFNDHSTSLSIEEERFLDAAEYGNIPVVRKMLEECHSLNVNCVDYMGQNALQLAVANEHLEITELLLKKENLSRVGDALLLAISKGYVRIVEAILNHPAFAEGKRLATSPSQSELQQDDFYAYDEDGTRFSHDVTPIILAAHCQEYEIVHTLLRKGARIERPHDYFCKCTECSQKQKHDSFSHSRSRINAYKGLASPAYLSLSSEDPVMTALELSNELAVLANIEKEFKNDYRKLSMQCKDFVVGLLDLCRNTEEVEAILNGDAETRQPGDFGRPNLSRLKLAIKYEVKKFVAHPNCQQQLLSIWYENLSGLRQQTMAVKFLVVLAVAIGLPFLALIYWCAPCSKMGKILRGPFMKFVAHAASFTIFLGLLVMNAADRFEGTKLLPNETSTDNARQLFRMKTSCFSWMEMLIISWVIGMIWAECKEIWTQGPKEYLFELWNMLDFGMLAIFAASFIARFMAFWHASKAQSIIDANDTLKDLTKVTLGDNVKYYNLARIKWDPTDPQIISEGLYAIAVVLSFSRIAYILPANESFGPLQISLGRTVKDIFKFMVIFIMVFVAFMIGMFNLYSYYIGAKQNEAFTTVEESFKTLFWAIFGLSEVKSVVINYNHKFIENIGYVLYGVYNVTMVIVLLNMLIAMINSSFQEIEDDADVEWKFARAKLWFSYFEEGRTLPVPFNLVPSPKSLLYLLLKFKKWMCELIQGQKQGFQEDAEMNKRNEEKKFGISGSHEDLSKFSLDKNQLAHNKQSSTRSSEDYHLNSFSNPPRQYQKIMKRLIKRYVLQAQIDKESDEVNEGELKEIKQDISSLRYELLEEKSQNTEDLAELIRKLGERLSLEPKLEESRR

[10] = target: Short transient receptor potential channel 6 (Mus musculus) (UniProt Q61143); assay: activation of mouse TRPC6 channel, confirmation, selectivity assay for TRPC4 activator project, cell-based, HEK293, membrane potential dye, duplicate (AID 434950); details: HEK293 TRPC6, membrane potential fluorescence, at 10 µM; hits give high values
[11] = target: Short transient receptor potential channel 6 (Mus musculus) (UniProt Q61143); assay: TRPC6 potentiation by TRPC4 potentiator hits, confirmation, selectivity assay for TRPC4 potentiator project, HEK293 cells, membrane potential dye, duplicate (AID 434952;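 active = compound raising the membrane signal above positive-control mean plus 3 SD in both repeats, and a primary screen hit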); details: HEK293 TRPC6, membrane potential dye fluorescence, at 10 µM, maximal acetylcholine added after compound; hits give high values
[12] = target: Short transient receptor potential channel 4 (Mus musculus) (UniProt Q9QUQ5); assay: calcium flux activators in TRPC4/5HT1a cells, counter-screen for TRPC4 activator project, cell-based, second counter screen, HEK293 TRPC4/5HT1a, Fluo-4 (AID 434977;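 active = calcium signal rise above buffer-control mean plus 5 SD in both duplicates, and also a hit in the primary screen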); details: Fluo-4 calcium flux, at 10 µM; hits give high values
[13] = calcium flux inhibitors in TRPC4/5HT1a cells, confirmation, counter-screen for TRPC4 inhibitor project, cell-based, second counter screen, HEK293 TRPC4/5HT1a, Fluo-4 (AID 434978;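 active = primary screen active whose calcium signal fell more than 3 SD beyond the full-serotonin control mean in both duplicate plates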); details: Fluo-4 calcium flux, at 10 µM, serotonin added to trigger calcium flux; hits give high values
[14] = tested on: TRPC4 (mouse), co-expressed with 5HT1a in HEK293; assay: calcium flux potentiators in TRPC4/5HT1a cells, confirmation, counter-screen for TRPC4 potentiator project, cell-based, second counter screen, HEK293 TRPC4/5HT1a, Fluo-4 (AID 434979;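 active = signal rise over 3 SD above mean of control wells given weak agonist, in both repeats and first screen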); details: Fluo-4 calcium flux, at 10 µM, serotonin added at its EC20 dose; hits give high values
[15] = calcium flux activation in mu-opioid HEK293 cells, confirmation, counter-screen for TRPC4 activator project, cell-based, HEK293 mu-opioid receptor line (AID 449723;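 active = hit in primary screen, with calcium signal over 5 SD above buffer well mean in both duplicates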;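 note: counter screen cells carry the mu-opioid receptor alone and lack TRPC4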); details: Fluo-4 calcium fluorescence, at 10 µM; hits give high values
[16] = calcium flux enhancement in mu-opioid HEK293 cells, confirmation, counter-screen for TRPC4 allosteric potentiator project, cell-based, HEK293 mu-opioid receptor line (AID 449724;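 active = calcium signal rise more than 3 SD above the low-dose agonist control mean, in both duplicate plates and the primary screen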); details: Fluo-4 calcium flux, at 10 µM, compound added before EC20 DAMGO stimulus; hits give high values

Measured: inhibition

Cc1ccc(S(=O)(=O)c2cnc(-c3ccccc3)nc2N2CCN(C)CC2)cc1
inactive: [1] | [2] | [3] | [4] | [6] | [7] | [8] | [9] | [10] | [11] | [12] | [13] | [14] | [15] | [16]
active: [5] 64%

c1ccc2c(N3CCCCC3)nc(N3CCOCC3)nc2c1
active: [5] 84% | [13] 30.8%
inactive: [1] | [2] | [3] | [4] | [6] | [7] | [8] | [9] | [10] | [11] | [12] | [14] | [15] | [16]

OCCCNc1c2ccccc2nc2ccccc12
inactive: [1] | [2] | [3] | [4] | [6] | [7] | [8] | [10] | [11] | [12] | [14] | [15] | [16]
active: [5] 92% | [9] 39.5% | [13] 41.8%

CC1CCc2c(sc(/N=C/N(C)C)c2C#N)C1 (stereo unspecified)
active: [5] 78%
inactive: [1] | [2] | [3] | [4] | [6] | [7] | [8] | [9] | [10] | [11] | [12] | [13] | [14] | [15] | [16]

NC(=O)c1nsc(C(=O)N(Cc2ccccc2Cl)C(C(=O)NCC2CCCO2)c2ccc(O)cc2)c1N (stereo unspecified)
active: [5] 90% | [13] 28.6%
inactive: [1] | [2] | [3] | [4] | [6] | [7] | [8] | [9] | [10] | [11] | [12] | [14] | [15] | [16]

CCC1(C(=O)c2ccccc2)C(c2ccc([N+](=O)[O-])cc2)C1(C(=O)OC)C(=O)OC (stereo unspecified)
inactive: [1] | [2] | [3] | [4] | [6] | [7] | [8] | [9] | [10] | [11] | [12] | [13] | [14] | [15] | [16]
active: [5] 71%

COc1ccc(C2C(C(C)=O)=C(O)C(=O)N2c2ccc(Br)cc2)cc1 (stereo unspecified)
inactive: [1] | [2] | [3] | [4] | [7] | [8] | [9] | [10] | [11] | [12] | [14] | [15] | [16]
active: [5] 84% | [6] 62% | [13] 23.3%

O=C(c1cccc(C(=O)N2CCN(c3ccc(F)cc3)CC2)c1)N1CCN(c2ccc(F)cc2)CC1
inactive: [1] | [2] | [3] | [4] | [7] | [8] | [9] | [10] | [11] | [12] | [14] | [15] | [16]
active: [5] 88% | [6] 53% | [13] 42%

Nc1c2c(nc3c1CCCC3)CCCC2 (tested in a mixture with another compound)
inactive: [1] | [2] | [3] | [4] | [7] | [8] | [9] | [10] | [11] | [12] | [14] | [15] | [16]
active: [5] 94% | [6] 60% | [13] 18.3%

CCOc1ccccc1CN1CCN(Cc2cccc3nonc23)CC1CCO (stereo unspecified)
inactive: [1] | [2] | [3] | [4] | [5] | [6] | [7] | [8] | [9] | [10] | [11] | [12] | [13] | [14] | [15] | [16]

O=C(CSc1nnc(-c2ccc(Cl)cc2Cl)n1C1CCCCC1)N1CCCC1
inactive: [1] | [2] | [3] | [4] | [5] | [7] | [8] | [9] | [10] | [11] | [12] | [13] | [14] | [15] | [16]
active: [6] 48%

Oc1ccccc1Nc1nc(NCc2ccco2)c2ccccc2n1
active: [5] 88% | [9] 34.5% | [13] 39.1%
inactive: [1] | [2] | [3] | [4] | [6] | [7] | [8] | [10] | [11] | [12] | [14] | [15] | [16]

CN(C)C(CNC(=O)c1cccc(C(F)(F)F)c1)c1ccco1 (stereo unspecified)
inactive: [1] | [2] | [3] | [4] | [7] | [8] | [9] | [10] | [11] | [12] | [13] | [14] | [15] | [16]
active: [5] 67% | [6] 69%

CCOc1ccc2ccccc2c1CNCCc1ccc(S(N)(=O)=O)cc1
inactive: [1] | [2] | [3] | [4] | [6] | [7] | [8] | [9] | [10] | [11] | [12] | [14] | [15] | [16]
active: [5] 92% | [13] 35.5%

O=C(COC(=O)C1CC1)Nc1nc(-c2ccc(F)c(F)c2)cs1
active: [5] 70% | [13] 41.5%
inactive: [1] | [2] | [3] | [4] | [6] | [7] | [8] | [9] | [10] | [11] | [12] | [14] | [15] | [16]

CCCn1c(=O)c2ccccc2n2c(SCCOc3ccc(C)cc3)nnc12
active: [5] 77% | [13] 46.3%
inactive: [1] | [2] | [3] | [4] | [6] | [7] | [8] | [9] | [10] | [11] | [12] | [14] | [15] | [16]
